Screening data from PubChem.
FUS yeast rescue = FUS proteinopathy suppression in yeast. S. cerevisiae FUS-expressing, growth rescue, OD600, 24 h. Potency, µM (titrated, usually from 76.6 µM), most hits filed as activators. 390,000 compounds, 0.24% hits; further: nearly all actives have a fitted effect of over 55% in size
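Cultures pregrown in 2.5% raffinose medium are shifted to minimal medium containing 2% galactose to express toxic FUS. Compounds are tested at several concentrations. After 24hr at 30C, growth is quantified at 600 nm absorbance.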
ALOX12 inh = blocks human arachidonate 12S-lipoxygenase. purified 12hLO, xylenol orange hydroperoxide absorbance. P18054. Potency, µM (series often up to 108 µM), actives largely listed as inhibitors. 580,000 compounds, 1.1% hits
Target sequence (P18054 whole entry, looked up): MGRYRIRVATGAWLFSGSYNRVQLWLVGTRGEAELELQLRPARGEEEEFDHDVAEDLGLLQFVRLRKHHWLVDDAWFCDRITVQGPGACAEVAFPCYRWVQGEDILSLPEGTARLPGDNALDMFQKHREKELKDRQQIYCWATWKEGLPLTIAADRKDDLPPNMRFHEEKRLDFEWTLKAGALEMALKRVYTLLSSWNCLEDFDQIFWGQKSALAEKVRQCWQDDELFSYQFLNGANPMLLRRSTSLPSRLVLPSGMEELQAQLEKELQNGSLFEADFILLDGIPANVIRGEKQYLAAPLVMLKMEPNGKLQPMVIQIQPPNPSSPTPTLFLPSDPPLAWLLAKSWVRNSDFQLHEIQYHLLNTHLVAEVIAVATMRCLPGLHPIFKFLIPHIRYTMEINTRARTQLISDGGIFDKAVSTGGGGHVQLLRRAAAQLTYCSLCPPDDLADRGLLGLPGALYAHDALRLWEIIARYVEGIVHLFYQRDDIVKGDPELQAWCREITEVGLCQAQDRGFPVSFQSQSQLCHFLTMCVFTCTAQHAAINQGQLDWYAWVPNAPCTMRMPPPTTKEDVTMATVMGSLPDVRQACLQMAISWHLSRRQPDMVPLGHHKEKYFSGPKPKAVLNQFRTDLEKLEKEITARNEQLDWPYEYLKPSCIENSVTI
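Purified human 12hLO (150 nM final) in 25 mM Hepes, 0.01% Triton X-100, pH 7.0 was preincubated 15 min at room temperature with compound. Then 40 uM arachidonic acid was added, 30 min. Hydroperoxide was read by Fe-XO absorbance ratio 573/405 nm.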
Mito fusion act = blocks mitochondrial division or promotes mitochondrial fusion; 320,000 compounds, 0.23% hits; S. cerevisiae fusion-defective mutant growth rescue, CellTiterGlo 48 h; Potency, µM (top dose mostly 46.1 µM), usual class: activators; further: nearly all actives have a fitted effect of over 45% in size
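Luminescent cell viability in 1536-well qHTS format served as the measure of rescued growth in ts fusion-mutant S. cerevisiae cultured on non-fermentable YPEG for 48 hours at 37C.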
gsp antagonist = antagonists of gsp mutant (McCune-Albright syndrome); gsp-mutant cells, cAMP HTRF, 30 min; Potency, µM (series often up to 76.9 µM), most hits filed as inhibitors; 340,000 compounds, 0.4% hits; AID 624288; calls by dose curve; cell line not stated here;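 further: intracellular cAMP measured with PDE inhibitor Ro 20-1724 present during compound exposure; nearly all actives have a fitted effect of over 65% in size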
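Cells in G418 medium, seeded 16-24 h, 37C; buffer exchange to DPBS + 1 mM CaCl2, 0.5 mM MgCl2, 0.05% BSA; cpds in DMSO + […] (300 uM stock), 30 min 37C; HTRF cAMP detection.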
gsp agonist = gsp mutant agonism | gsp mutant cells, cAMP HTRF, 30 min | Potency, µM (titrated, usually from 76.9 µM), hits mostly activators | 340,000 compounds, 0.13% hits | AID 624287; active means well fitted activation curve with a large enough effect; inconclusive means small, poorly fitted or top-dose-only effect, or another doubt; inactive means no such curve, though single readings can be large or run the other way; cell line not stated here;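 further: phosphodiesterase inhibitor Ro 20-1724 added with compounds to block cAMP breakdown; nearly all actives have a fitted effect of over 60% in size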
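Cells stably selected in G418 were plated at 2000/well, grown 16-24 hr, then given compounds in DMSO with the PDE inhibitor […] (300 uM solution added) for 30 min at 37C; cAMP was read by HTRF.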
A number is an active result; – = inactive; ? = inconclusive; · = no result shown; ! = repeats disagree; [ ] = remark or other dose. Most compounds without a hit are left out; they make up all but 1.6% or so of the library. Unless noted, the call rests on the fitted dose curve; in most records, active means well fitted curve in the direction sought with a large enough effect; inconclusive means small, poorly fitted or top-dose-only effect, or another doubt; inactive means no such curve, though single readings can be large; an effect the other way counts as inactive or inconclusive.

SMILES | FUS yeast rescue | ALOX12 inh | Mito fusion act | gsp antagonist | gsp agonist
COc1ccc(-n2c(=S)[nH]c3[nH]ncc3c2=O)cc1 | – | – | – | – | –[15.4 µM]
CC(C)C(=O)N1CCN(c2ccccc2NC(=O)C2(c3ccccc3)CCCC2)CC1 | · | – | · | · | ·
CC(=O)N1CCN(C(C(=O)O)c2c[nH]c3ccc(Br)cc23)CC1 (stereo not given) | · | – | · | · | ·
CCCCn1c(SCC(=O)O)nc2c1c(=O)[nH]c(=O)n2C | · | – | · | · | ·
O=C(Nc1nnc(C2=COCCO2)o1)c1ccc(Cl)cc1 | · | 40µM | – | – | –
COc1ccccc1C(=O)Oc1ccc(F)cc1C(=O)/C=C/c1ccc(Cl)cc1 | · | – | · | · | ·
O=C(CN1CCN(S(=O)(=O)c2ccccc2C(F)(F)F)CC1)NCc1cccs1 | – | ? | – | – | –[15.4 µM]
Cc1cccc(C(=O)N=c2c(C#N)cc3c(=O)n4cccc(C)c4nc3n2Cc2ccco2)c1 | ? | 35µM! | – | ? | ?
Cc1ccn2c(-c3n[nH]c(=S)n3Cc3ccccc3)c(C)nc2c1 | – | 8.9µM | – | – | –
Clc1ccc(C2=Nn3c(nnc3-c3ccccn3)SC2)cc1 | · | – | · | · | ·
CCCN1CCCCC12Cc1ccccc1CN(C(=O)CCCC(=O)O)C2 (stereo not given) | · | –[6.33 µM] | · | · | ·
CC(Nc1ccc([N+](=O)[O-])cn1)c1ccc(Cl)cc1Cl (stereo not given) | · | 56µM | · | · | ·
COc1ccccc1CN1CCC[C@H]1c1nc(-c2ccc(F)cn2)no1 | · | – | · | · | ·
COc1cc(C(=O)N2CCc3c([nH]c4ccccc34)C2c2ccc(C)cc2)cc(OC)c1OC (stereo not given) | 14µM | – | · | · | ·
O=C(COCc1cc(-c2ccc3c(c2)OCO3)on1)Nc1cc(Cl)ccc1Cl | · | – | · | · | ·
COC(=O)[C@H](CC(C)C)N(Cc1ccccc1)S(=O)(=O)N(Cc1ccc(OC)cc1)[C@@H](CC(C)C)C(=O)OC | – | – | · | 50µM | ·
O=C(Nc1ccc2c(N3CCCCC3)ncnc2c1)c1cc(F)cc(F)c1 | · | – | · | · | ·
COC(=O)N(C)CC(=O)NC1CCCCCC1 | · | – | · | · | ·
Cc1cc(C)cc(C(=O)N(C)C2CCN(CCc3ccccn3)CC2)c1 | · | – | · | · | ·
CCOC(=O)C1=C(N)Oc2ccc3ccccc3c2C1c1cccnc1 (stereo not given) | – | ? | – | 32µM | –
CC(=O)n1cc([C@H]2C=C(C(=O)N3CCN(Cc4ccccc4)CC3)O[C@@H](OCCCCO)C2)c2ccccc21 | – | · | – | 35µM | ·
c1ccc(-c2cccc(CNc3nc(-c4ccccn4)nnc3-c3ccccc3)c2)cc1 | 32µM | · | · | · | ·
COc1cc(/C=N/NC(=O)c2nnn(-c3nonc3N)c2C(C)C)ccc1OCc1ccccc1 | – | – | – | 25.1µM | –
CN1CCN(CC(=O)O)CC1 | – | – | – | – | 20µM
CCOc1ccc(CNC(=O)Cn2ccc3cc(S(=O)(=O)N4CCCCC4)ccc32)cc1 | 16µM | – | · | · | ·
SMILES | FUS yeast rescue | ALOX12 inh | Mito fusion act | gsp antagonist | gsp agonist
S=C(NCc1ccc(Cl)cc1Cl)NC1CCCCC1 | – | 40µM | – | – | –
CCN(CC)C(=O)C(C)[C@@H]1CC[C@@]2(C)Cc3sc(NC(=O)C4CC4)nc3[C@@H](C)[C@@H]2[C@H]1O (stereo not given in full) | · | – | · | · | ·
Cc1ccc2c(CN3CCN(C)CC3)cc(=O)oc2c1C | · | – | · | · | ·
COc1cc(/C=C/C(=O)c2ccccc2O)cc(OC)c1OC | – | – | – | – | ·
O=C(NS(=O)(=O)NC(=O)c1ccccc1)c1ccccc1 | · | 11µM | · | · | ·
Cc1ccccc1OCCN | · | – | · | · | ·
CC(C)C(NC(=O)c1ccc(C23CC4CC(CC(C4)C2)C3)cc1)C(=O)O (stereo not given) | · | – | · | · | ·
CC(C)C[C@@H](NC(=O)C1=C[C@@H](NS(=O)(=O)c2cccc(C(F)(F)F)c2)[C@@H](O)[C@H](O)C1)C(N)=O | · | 40µM | · | · | ·
CCc1cc2c(=O)c(-c3ccc4c(c3)OCCO4)c(C)oc2cc1OS(C)(=O)=O | ? | – | – | 50.1µM | –
COc1cccc(OC(=O)CSc2nnc(-c3ccc4c(c3)OCO4)o2)c1 | – | ? | · | · | ·
Cc1ncsc1C1N(C2CCN(Cc3cn(C)c4ccccc34)CC2)C(=O)C12CCCC2 (stereo not given) | · | – | · | · | ·
CC1CCN(c2ccccc2NC(=S)NC(=O)c2cccs2)CC1 | – | 32µM | – | – | –
COc1ccc(C2C(C(C)=O)=C(O)C(=O)N2c2nc3ccccc3s2)cc1OC (stereo not given) | – | 44.7µM | – | – | ?
O=C(NS(=O)(=O)Nc1ccccc1)C1=C(N2CCCC2)COC1=O | – | 16µM | · | – | –
CCn1ccnc1CN(C)Cc1cn(C)nc1-c1ccccc1F | – | – | – | – | –
O=C1CCCN1c1ccc(S(=O)(=O)NCCOc2ccccc2)cc1 | – | – | – | ? | –
Cc1nn(-c2ccccc2)cc1/C=N/NC(N)=S | – | ? | – | – | –[15.4 µM]
CCCCC(CC)CNC(=S)NCc1ccc(C)cc1 (stereo not given) | · | 31.6µM | · | · | ·
CC1=NOC(=O)/C1=C/c1ccc(O)cc1 | – | 16µM | – | – | –[15.4 µM]
CCCC(=O)Nc1nn2c(-c3ccccc3)nnc2s1 | · | – | · | · | ·
O=c1ccc2ccc(O)c(O)c2o1 | · | ? | 23.1µM | · | ·
O=C(Nc1ccccc1)[C@@H]1C[C@@H](c2cccc(C(F)(F)F)c2)N(CC2CCOCC2)C1 | · | – | · | · | ·
CC1(C)C2CC=C(/C=N/NC(=S)NCc3ccccc3)C1C2 (stereo not given) | · | 35.5µM | · | · | ·
Cc1cc(C(=O)NNC(=S)NC(=O)/C=C/c2ccccc2Cl)n[nH]1 | 13µM | ? | – | – | –
CCOC(=O)C1C(=O)C=C(c2ccco2)CC1c1ccccc1 (stereo not given) | · | 11µM | · | · | ·
SMILES | FUS yeast rescue | ALOX12 inh | Mito fusion act | gsp antagonist | gsp agonist
CC1Nc2ncnc(N3CCN(c4ccccc4)CC3)c2N(Cc2ccc(Cl)cc2)C1=O (stereo not given) | 20µM | ? | ? | – | –
CC(=O)N1CCC2(CC1)CN(C(=O)c1c[nH]c3ccccc13)Cc1ccccc1O2 | · | –[6.33 µM] | · | · | ·
CC12CCC3c4ccc(O)cc4CCC3C1CCC2O (stereo not given) | · | – | · | · | ·
CC(C)COc1ccc(CNC(=S)Nc2ccccc2)cc1Cl | – | 32µM | – | – | –
COc1ccc(OCCCN)cc1 | · | – | · | · | ·
CCOC(=O)c1c(NC(=O)C2=C(C)NC(=S)NC2c2ccc(C)cc2)sc(C)c1C (stereo not given) | – | 17.8µM | – | – | –[15.4 µM]
COCCSc1ccccc1C(=O)Nc1nccs1 | – | 14.1µM | – | – | –
O=C(c1ccc(Cl)cc1)c1oc2ccccc2c1CS(=O)c1ccc(Cl)cc1 (stereo not given) | – | 4.47µM | – | – | –
O=C(Nc1ccc2c(c1)CCC2)c1cccc(S(=O)(=O)N2CCN(c3ccccc3)CC2)c1 | 14.1µM | – | – | – | –
CCN1/C(=C/c2ccc3cc(C)ccc3[n+]2CC)Sc2cc(C)c(C)cc21 | – | 50µM | – | · | –[15.4 µM]
COc1cccc(NC(=O)NC[C@H]2O[C@@H](CO)[C@@H](O)[C@H]2N2CCN(c3ccccc3OC)CC2)c1 | · | 17.8µM | · | · | ·
N#C/C(=C(/O)c1ccc2c(c1)OCO2)c1nc2cc(C(F)(F)F)ccc2s1 | – | – | – | 35µM | –
